From PubChem BioAssay AID1159580 (chemical genetic matrix, 2015)
Screen size: about 5,500 compounds; about 2,000 (36%) were called active. Not shown: some 18% with an inconclusive outcome. No stated cut-off is given here; in the data, active means normalized growth mostly below about 0.91 (no sharp cut-off); inconclusive means no clear call, values can overlap the other calls; inactive means mostly above about 0.92. This is one part of the list.

Assay: chemical genetic growth profiling, strain panel (AID 1159580);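 further: tested at 20 µM; growth read once vehicle control cultures reached saturation at 30 °C; 1 = growth at the plate median or of vehicle wells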
Settings: S. cerevisiae deletion strains, growth OD
[1] = locus YAL040C, strain CLN3, stronger effect = lower value
[2] = locus YCL061C, strain MRC1 (second series), stronger effect = lower value
[3] = locus YDR150W, strain NUM1, stronger effect = lower value
[4] = locus YDR363W, strain ESC2, stronger effect = lower value
[5] = locus YER002W, strain NOP16, stronger effect = lower value
[6] = locus YGR078C, strain PAC10, stronger effect = lower value
[7] = locus YGR229C, strain SMI1, stronger effect = lower value
[8] = locus YJR075W, strain HOC1, stronger effect = lower value
[9] = locus YMR263W, strain SAP30, stronger effect = lower value
[10] = locus YMR307W, strain GAS1, stronger effect = lower value
[11] = locus YNL128W, strain TEP1, stronger effect = lower value
[12] = locus YNL153C, strain GIM3, stronger effect = lower value
[13] = locus YNL175C, strain NOP13, stronger effect = lower value
[14] = locus YNL197C, strain WHI3, stronger effect = lower value
[15] = locus YNL224C, strain SQS1, stronger effect = lower value
[16] = locus YOR083W, strain WHI5 (second series), stronger effect = lower value
[17] = locus YPL055C, strain LGE1, stronger effect = lower value
[18] = locus YPL241C, strain CIN2, stronger effect = lower value
[19] = locus YAR019C, strain CDC15, stronger effect = lower value
[20] = locus YBL105C, strain PKC1, stronger effect = lower value
[21] = locus YBR135W, strain CKS1, stronger effect = lower value
[22] = locus YBR136W, strain MEC1, stronger effect = lower value
[23] = locus YBR160W, strain CDC28, stronger effect = lower value
[24] = locus YDL017W, strain CDC7, stronger effect = lower value
[25] = locus YDL028C, strain MPS1, stronger effect = lower value
[26] = locus YDL101C, strain DUN1, stronger effect = lower value
[27] = locus YDL108W, strain KIN28, stronger effect = lower value
[28] = locus YDL132W, strain cdc53, stronger effect = lower value
[29] = locus YDL214C, strain PRR2, stronger effect = lower value
[30] = locus YDR052C, strain DBF4, stronger effect = lower value
[31] = locus YDR054C, strain cdc34, stronger effect = lower value
[32] = locus YDR226W, strain ADK1, stronger effect = lower value
[33] = locus YDR477W, strain SNF1, stronger effect = lower value
[34] = locus YER123W, strain YCK3, stronger effect = lower value
[35] = locus YER133W, strain GLC7, stronger effect = lower value
[36] = locus YFL009W, strain cdc4, stronger effect = lower value
[37] = locus YFL029C, strain CAK1, stronger effect = lower value
[38] = locus YFR003C, strain YPI1, stronger effect = lower value
[39] = locus YFR019W, strain FAB1, stronger effect = lower value
[40] = locus YFR028C, strain CDC14, stronger effect = lower value
[41] = locus YGR040W, strain KSS1, stronger effect = lower value
[42] = locus YGR052W, strain FMP48, stronger effect = lower value
[43] = locus YGR092W, strain DBF2, stronger effect = lower value
[44] = locus YHR030C, strain SLT2, stronger effect = lower value
[45] = locus YHR079C, strain IRE1, stronger effect = lower value
[46] = locus YHR082C, strain KSP1, stronger effect = lower value
[47] = locus YHR205W, strain SCH9, stronger effect = lower value
[48] = locus YIL147C, strain SLN1, stronger effect = lower value
[49] = locus YJL095W, strain BCK1, stronger effect = lower value
[50] = locus YJL128C, strain PBS2, stronger effect = lower value
[51] = locus YJL157C, strain FAR1, stronger effect = lower value
[52] = locus YJR016C, strain ILV3, stronger effect = lower value
[53] = locus YJR066W, strain TOR1 (second series), stronger effect = lower value
[54] = locus YJR066W, strain TOR1, stronger effect = lower value
[55] = locus YKL048C, strain ELM1, stronger effect = lower value
[56] = locus YKL067W, strain YNK1, stronger effect = lower value
[57] = locus YKL101W, strain HSL1, stronger effect = lower value
[58] = locus YKL193C, strain SDS22, stronger effect = lower value
[59] = locus YKL203C, strain TOR2, stronger effect = lower value
[60] = locus YLR113W, strain HOG1, stronger effect = lower value
[61] = locus YLR133W, strain CKI1, stronger effect = lower value
[62] = locus YLR403W, strain SFP1, stronger effect = lower value
[63] = locus YML070W, strain DAK1, stronger effect = lower value
[64] = locus YMR001C, strain CDC5, stronger effect = lower value
[65] = locus YMR205C, strain PFK2 (second series), stronger effect = lower value
[66] = locus YMR277W, strain FCP1, stronger effect = lower value
[67] = locus YNL006W, strain LST8, stronger effect = lower value
[68] = locus YNL020C, strain ARK1, stronger effect = lower value
[69] = locus YNL161W, strain CBK1, stronger effect = lower value
[70] = locus YNL183C, strain NPR1, stronger effect = lower value
[71] = locus YNL207W, strain RIO2, stronger effect = lower value
[72] = locus YNL222W, strain SSU72, stronger effect = lower value
[73] = locus YNL307C, strain MCK1 (second series), stronger effect = lower value
[74] = locus YOL078W, strain AVO1, stronger effect = lower value
[75] = locus YOL136C, strain PFK27, stronger effect = lower value
[76] = locus YOR061W, strain CKA2, stronger effect = lower value
[77] = locus YOR119C, strain RIO1, stronger effect = lower value
[78] = locus YOR231W, strain MKK1, stronger effect = lower value
[79] = locus YOR329C, strain SCD5, stronger effect = lower value
[80] = locus YPL031C, strain PHO85, stronger effect = lower value
[81] = locus YPL153C, strain RAD53, stronger effect = lower value
[82] = locus YPL204W, strain HRR25, stronger effect = lower value
[83] = locus YPL209C, strain IPL1, stronger effect = lower value
[84] = locus YPL256C, strain CLN2, stronger effect = lower value
[85] = locus YPR025C, strain CCL1, stronger effect = lower value
[86] = locus YPR106W, strain ISR1, stronger effect = lower value
[87] = locus YPR111W, strain DBF20, stronger effect = lower value
[88] = strain NNK1, stronger effect = lower value
[89] = strain TSCII, stronger effect = lower value
[90] = locus YNL322C, strain KRE1, stronger effect = lower value

Measured: normalized growth

CCN(CC)CCOC(=O)c1cc(Cl)c(N)cc1OC
inactive: [1] 0.981 | [2] 1.01 | [3] 1 | [4] 1 | [5] 1.02 | [6] 1.01 | [7] 1.01 | [8] 1.01 | [9] 1 | [10] 1 | [11] 1 | [12] 1 | [13] 1 | [14] 1.01 | [15] 1 | [16] 1.01 | [17] 0.954 | [18] 1

COc1cc(Cl)ccc1N/N=C(/C#N)C(N)=O
active: [19] 0.106 | [20] 0.0965 | [21] 0.109 | [22] 0.104 | [23] 0.104 | [24] 0.0952 | [25] 0.111 | [26] 0.124 | [27] 0.114 | [28] 0.102 | [29] 0.116 | [30] 0.0987 | [31] 0.104 | [32] 0.103 | [33] 0.115 | [34] 0.112 | [35] 0.12 | [36] 0.109 | [37] 0.109 | [38] 0.0947 | [39] 0.112 | [40] 0.106 | [41] 0.112 | [42] 0.153 | [43] 0.11 | [44] 0.194 | [45] 0.214 | [46] 0.221 | [47] 0.0135 | [48] 0.107 | [49] 0.189 | [50] 0.103 | [51] 0.105 | [52] 0.0991 | [53] 0.112 | [54] 0.181 | [55] 0.128 | [56] 0.119 | [57] 0.106 | [58] 0.106 | [59] 0.116 | [60] 0.262 | [61] 0.111 | [62] 0.00868 | [63] 0.114 | [64] 0.108 | [65] 0.104 | [66] 0.106 | [67] 0.0981 | [68] 0.11 | [69] 0.106 | [70] 0.148 | [71] 0.107 | [72] 0.105 | [73] 0.12 | [74] 0.105 | [75] 0.115 | [76] 0.0994 | [77] 0.115 | [78] 0.231 | [79] 0.102 | [80] 0.107 | [81] 0.111 | [82] 0.117 | [83] 0.0959 | [84] 0.231 | [85] 0.107 | [86] 0.0943 | [87] 0.108 | [88] 0.0995 | [89] 0.107

COC(=O)c1ccc(Cl)cc1NS(=O)(=O)c1ccc(OC)c(OC)c1
inactive: locus YAL013W, strain DEP1, stronger effect = lower value 1.01 | locus YBR229C, strain ROT2, stronger effect = lower value 0.976 | [26] 0.987 | [3] 1.04 | locus YEL061C, strain CIN8, stronger effect = lower value 1.01 | [6] 0.986 | [7] 1.02 | [44] 0.969 | locus YHR087W, strain rtc3, stronger effect = lower value 1.02 | locus YJL187C, strain SWE1, stronger effect = lower value 1 | locus YJR043C, strain POL32, stronger effect = lower value 0.978 | [8] 0.984 | locus YKL190W, strain CNB1, stronger effect = lower value 1.01 | locus YLR039C, strain RIC1, stronger effect = lower value 0.934 | locus YLR058C, strain SHM2 (second series), stronger effect = lower value 1.01 | locus YLR085C, strain ARP6, stronger effect = lower value 1.01 | locus YLR262C, strain YPT6, stronger effect = lower value 0.947 | locus YML094W, strain GIM5, stronger effect = lower value 1.03 | locus YMR219W, strain ESC1, stronger effect = lower value 1 | [9] 0.986 | [12] 0.996 | locus YNL298W, strain CLA4 (second series), stronger effect = lower value 0.989 | [90] 1 | locus YNR030W, strain Alg12, stronger effect = lower value 0.998 | [17] 0.966 | [18] 1.01 | locus YPR135W, strain CTF4, stronger effect = lower value 0.999

Nc1cc(=O)[nH]c(N)n1
inactive: [1] 1.01 | [2] 0.991 | [3] 0.978 | [4] 0.953 | [5] 1.01 | [10] 0.981 | [11] 0.984 | [13] 1.01 | [14] 0.987 | [15] 1.01 | [90] 1 | [16] 1.02 | [18] 1.01

CC(C)(C)c1ccc(C(=N)SC(C(=O)C(F)(F)F)c2ccccc2)cc1 (stereo not given)
active: [44] 0.471 | [84] 0.846
inactive: [19] 0.987 | [20] 0.994 | [21] 0.994 | [22] 0.985 | [23] 0.994 | [24] 0.998 | [25] 0.989 | [26] 0.992 | [27] 0.987 | [28] 0.989 | [29] 0.916 | [30] 0.993 | [31] 0.986 | [32] 0.993 | [33] 0.865 | [34] 0.877 | [35] 0.942 | [36] 0.991 | [37] 0.982 | [38] 0.986 | [39] 0.884 | [40] 0.985 | [41] 0.894 | [42] 0.96 | [43] 0.887 | [45] 0.804 | [46] 0.766 | [47] 0.778 | [48] 0.992 | [49] 0.868 | [50] 1.02 | [51] 0.966 | [52] 0.995 | [53] 0.931 | [54] 0.859 | [55] 0.96 | [56] 0.951 | [57] 0.875 | [58] 0.986 | [59] 0.98 | [60] 0.901 | [61] 0.887 | [62] 0.89 | [63] 0.9 | [64] 0.983 | [65] 0.941 | [66] 0.993 | [67] 0.997 | [68] 0.884 | [69] 0.993 | [70] 0.863 | [71] 0.99 | [72] 0.989 | [73] 0.794 | [74] 0.994 | [75] 0.901 | [76] 0.885 | [77] 0.979 | [78] 0.938 | [79] 0.988 | [80] 0.872 | [81] 0.909 | [82] 0.905 | [83] 0.99 | [85] 0.995 | [86] 0.988 | [87] 0.977 | [88] 0.982 | [89] 0.985
